Compound activity (PubChem)
tim10-1 inh: tim10-1 yeast growth inhibition. S. cerevisiae tim10-1 ts strain growth, BacTiter-Glo, 24 h. inhibition, % at 20 µM. hit rate 2.2% among 330,000. AID 463190;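 active means inhibition of at least 40%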;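 further: mutant grown at 25 °C; 0% = DMSO wells with yeast and 100% = wells holding no yeast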
TIM10 inh: TIM10 yeast growth inhibition | S. cerevisiae TIM10 strain growth, BacTiter-Glo luminescence, 24 h | inhibition, % at 10 µM | hit rate 1.4% among 330,000 | AID 463195;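 active means inhibition of 40% or more at the single tested concentration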;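 further: wild-type TIM10 isogenic control strain grown at permissive 25 °C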
Mdm2-MdmX inh: disrupts the human Mdm2-MdmX interaction. O15151+Q00987. SaOS-2 split-luciferase Mdm2/MdmX complementation, luminescence. inhibition, % at 8 µM. hit rate 3% among 330,000. AID 485346;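 active means inhibition of at least 50% at 8 µM in the primary screen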
Target sequence (O15151 whole entry, looked up): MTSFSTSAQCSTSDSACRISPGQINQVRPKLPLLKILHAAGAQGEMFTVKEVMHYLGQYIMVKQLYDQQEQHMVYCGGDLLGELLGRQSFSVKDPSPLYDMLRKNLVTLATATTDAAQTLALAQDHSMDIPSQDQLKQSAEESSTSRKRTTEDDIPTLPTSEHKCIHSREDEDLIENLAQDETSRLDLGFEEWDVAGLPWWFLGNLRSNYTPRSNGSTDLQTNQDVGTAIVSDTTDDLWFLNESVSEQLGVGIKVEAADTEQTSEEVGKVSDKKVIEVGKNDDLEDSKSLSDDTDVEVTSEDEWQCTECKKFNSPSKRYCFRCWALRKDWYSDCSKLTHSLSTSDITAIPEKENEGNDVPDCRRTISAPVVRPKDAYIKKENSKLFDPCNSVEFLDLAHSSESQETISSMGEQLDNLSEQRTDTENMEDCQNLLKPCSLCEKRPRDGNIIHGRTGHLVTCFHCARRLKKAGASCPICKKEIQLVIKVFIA
Target sequence (Q00987 whole entry, looked up): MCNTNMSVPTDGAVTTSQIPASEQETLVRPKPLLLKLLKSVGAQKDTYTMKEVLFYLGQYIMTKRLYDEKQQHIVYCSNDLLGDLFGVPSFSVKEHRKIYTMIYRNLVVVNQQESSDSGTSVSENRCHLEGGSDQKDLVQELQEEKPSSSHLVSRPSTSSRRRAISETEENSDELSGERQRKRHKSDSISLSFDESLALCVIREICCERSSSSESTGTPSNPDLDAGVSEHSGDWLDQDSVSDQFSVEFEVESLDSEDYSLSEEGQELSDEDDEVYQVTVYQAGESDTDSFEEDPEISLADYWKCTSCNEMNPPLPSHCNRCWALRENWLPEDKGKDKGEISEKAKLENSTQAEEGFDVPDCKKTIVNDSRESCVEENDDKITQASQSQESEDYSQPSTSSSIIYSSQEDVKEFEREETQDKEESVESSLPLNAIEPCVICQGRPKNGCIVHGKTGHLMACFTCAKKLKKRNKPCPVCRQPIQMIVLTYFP
MPTP block: permeability transition pore inhibition; inhibition, % at 10 µM; hit rate 1.4% among 360,000; isolated mouse mitochondria, Ca2+ swelling absorbance, 30 min; AID 602449;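 active means inhibition of 50% or more, scaled per plate between neutral and stimulator controls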;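 further: 0% = DMSO wells given calcium and 100% = 1 mM EGTA wells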
tim23-1 inh: inhibits growth of tim23-1 mutant yeast; S. cerevisiae tim23-1 growth, BacTiter-Glo luminescence, 24 h; inhibition, % at 20 µM; hit rate 1.3% among 330,000;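 active means growth inhibition of the mutant yeast at or above 50%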;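 further: temperature-sensitive mutant grown at 25 °C; plate controls were DMSO-treated mutant yeast for no effect and medium wells lacking yeast for full effect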
tim10 confirm: confirmation of TIM10 yeast growth inhibitors; shares compounds with TIM10 inh; hit rate 63% among 4,600; S. cerevisiae tim10 strain growth, BacTiter-Glo luminescence, 24 h; inhibition, % at 10 µM;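 active means inhibition of yeast growth at or above a set limit in either of two replicates at 10 µM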;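 further: this counterscreen used the strain with wild-type TIM10; 0% = yeast with DMSO and 100% = medium wells lacking yeast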
tim23-1 confirm: tim23-1 yeast growth inhibition, confirmed. S. cerevisiae tim23-1 growth, BacTiter-Glo luminescence, 24 h. hit rate 83% among 4,400. inhibition, % at 20 µM. shares compounds with tim23-1 inh;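 active means inhibition above about 39% in either of two replicate wells at 20 µM, limit read from the data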;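 further: temperature-sensitive tim23-1 mutant grown at 25 °C; 0% = DMSO wells with yeast and 100% = medium wells without yeast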
The depositor's hits bear a star. Only some compounds are listed: those with a hit (about 6.3% of all), similar ones and a draw of the others.

What do the screens show for `CC(C)C(=O)N1CCC1(C)C(=O)Nc1ccc(-n2cccc2)cc1` (stereo unspecified)?
MPTP block: 0

How did N/C(Cc1ccc(Cl)cc1)=N\OC(=O)C1CCCCC1 do in these assays?
tim10-1 inh: 29; TIM10 inh: 87*; Mdm2-MdmX inh: 15; MPTP block: 1; tim23-1 inh: 79*; tim10 confirm: -12; tim23-1 confirm: 53*

How did Cc1nc2ccc(NS(=O)(=O)c3ccc(F)cc3)cc2s1 do in these assays?
tim10-1 inh: 3; TIM10 inh: 60*; Mdm2-MdmX inh: 28; MPTP block: 3; tim23-1 inh: 9; tim10 confirm: 0

Results for COc1ccc(S(=O)(=O)n2nc(OC(=O)C3CCCCC3)cc2N)cc1 ?
tim10-1 inh: 38; TIM10 inh: 46*; Mdm2-MdmX inh: 19; MPTP block: -1; tim23-1 inh: 26; tim10 confirm: -14

What do the screens show for `O=C(NC(=S)Nc1ccccc1N1CCCC1)c1ccc(-c2cccc([N+](=O)[O-])c2)o1`?
tim10-1 inh: 37; TIM10 inh: 21; Mdm2-MdmX inh: 9; MPTP block: 0; tim23-1 inh: 19

Results for COc1ccc(-c2oc3c4c2C(=O)OCCOC4CCC3)cc1 (stereo unspecified) ?
MPTP block: 1

Results for CCc1ccc([C@H]2[C@@H]3C(=O)C[C@@H]4C(=O)N(C5CCCCC5)C(=O)[C@@H]4[C@@H]3CN2S(=O)(=O)c2ccc(C)cc2)cc1 ?
MPTP block: 1

Results for Nc1ccc(-c2cnc(N)c(C(=O)c3cccnc3)n2)cn1 ?
MPTP block: 0

Results for CC(Oc1ccccc1)C(=O)NNC(=O)c1ccccn1 (stereo unspecified) ?
tim10-1 inh: 1; TIM10 inh: 0; Mdm2-MdmX inh: 34; MPTP block: -1; tim23-1 inh: 4

What do the screens show for `COc1ccccc1C(=O)NC(=S)/C=C1/N(C)c2ccccc2C1(C)C`?
tim10-1 inh: 36; TIM10 inh: 44*; Mdm2-MdmX inh: 24; MPTP block: 3; tim23-1 inh: 51*; tim10 confirm: -3; tim23-1 confirm: 42*

What do the screens show for `Cc1ccc(NC(=O)c2ccccc2)cc1C`?
tim10-1 inh: 20; TIM10 inh: 46*; Mdm2-MdmX inh: -9; MPTP block: -2; tim23-1 inh: 59*; tim10 confirm: 23; tim23-1 confirm: 64*

What do the screens show for `CCOC1=C2CN(S(=O)(=O)c3ccc(C)cc3)[C@@H](c3ccccc3)C[C@H]2[C@H]2C(=O)N(c3ccccc3)C(=O)[C@H]2C1`?
MPTP block: 0

What do the screens show for `CCOC(=O)c1c(N)sc(C(=O)Nc2ccccc2)c1C`?
tim10-1 inh: -8; TIM10 inh: 41*; Mdm2-MdmX inh: -204; MPTP block: -2; tim23-1 inh: 55*; tim10 confirm: 31; tim23-1 confirm: 68*

Results for O=C(Oc1cc(=O)oc2c1c(=O)n1c3c(cccc23)CC1)c1ccccc1 ?
tim10-1 inh: 12; TIM10 inh: 41*; Mdm2-MdmX inh: 19; MPTP block: 2; tim23-1 inh: 58*; tim10 confirm: 29; tim23-1 confirm: 66*

What do the screens show for `Cc1nc2ccccc2n1CC(=O)NN`?
tim10-1 inh: 6; TIM10 inh: 11; Mdm2-MdmX inh: 1; MPTP block: 2; tim23-1 inh: -5

How did O=C(NCc1ccc(Cl)c(Cl)c1)c1cc(C2CCCCN2C(=O)c2ccccn2)on1 (stereo unspecified) do in these assays?
MPTP block: 0

Results for O=C(NCCCN1CCCC1)c1ccc2c(c1)N(Cc1ccccc1F)C(=O)c1ccccc1S2=O (stereo unspecified) ?
tim10-1 inh: -5; TIM10 inh: -13; Mdm2-MdmX inh: 5; MPTP block: -2; tim23-1 inh: -38

Results for Cc1ccc(N=Nc2ccc(O)cc2)c(Br)c1 ?
tim10-1 inh: -32; TIM10 inh: 52*; Mdm2-MdmX inh: -282; MPTP block: 6; tim23-1 inh: 66*; tim10 confirm: 71*; tim23-1 confirm: -2
